Structures can show the parent of a compound that is named as a salt.
The molecules below were run on Saccharomyces cerevisiae BY4741 SeMeCo community (assay: z-score of subpopulation abundance vs DMSO median, subpopulation auxotrophic for LUM; higher = larger share of this subpopulation than in DMSO controls). Conditions: 10 µM; 24 h; SM minimal medium; subpopulation (auxotrophy): LUM.
Method: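 Fluorescent four-plasmid SeMeCo (self-establishing metabolically cooperating S. cerevisiae BY4741 community; plasmids pH-mRuby2, pL-mWasabi, pU-eCFP, pM-TagRFP657) was grown 24 h in minimal SM medium with each Selleck FDA-approved drug at 10 µM in 384-well plates. Cells were fixed and imaged by high-content confocal microscopy. For each auxotrophic subpopulation (and the prototroph), a z-score gives the deviation from the DMSO vehicle-control population median.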

Going from NC(=N\CCCCCC/N=C(N)/N=C(\N)Nc1ccc(Cl)cc1)/N=C(\N)Nc1ccc(Cl)cc1 [Chlorhexidine diacetate] to CN(C)C(=O)COC(=O)Cc1ccc(OC(=O)c2ccc(NC(=N)N)cc2)cc1 [Camostat Mesilate], the “z-score of subpopulation abundance” value falls from 1.19 to -0.84.

First: CCNC(=O)[C@@H]1CCCN1C(=O)[C@H](CCCNC(=N)N)NC(=O)[C@H](CC(C)C)NC(=O)[C@@H](CC(C)C)NC(=O)[C@H](Cc1ccc(O)cc1)NC(=O)[C@H](CO)NC(=O)[C@H](Cc1c[nH]c2ccccc12)NC(=O)[C@H](Cc1c[nH]cn1)NC(=O)[C@@H]1CCC(=O)N1 [Leuprolide Acetate]
Second: CC(C)n1c(/C=C/C(O)CC(O)CC(=O)O)c(-c2ccc(F)cc2)c2ccccc21 (stereo not given) [Fluvastatin Sodium]
The “z-score of subpopulation abundance” value of the first is lower: 0.35 for the first, 4.75 for the second.

Going from N=C(N)NS(=O)(=O)c1ccc(N)cc1 [Sulfaguanidine] to CCOC(=O)c1ccc(N)cc1 [Benzocaine], the “z-score of subpopulation abundance” value rises from -0.49 to -0.29.

First: COc1ccc(CNc2nc(N3CCC[C@H]3CO)ncc2C(=O)NCc2ncccn2)cc1Cl [Avanafil]
Second: O=C(O)c1ccccc1C(=O)Nc1ccc(S(=O)(=O)Nc2nccs2)cc1 [Phthalylsulfathiazole]
The “z-score of subpopulation abundance” value of the first is lower: -0.38 for the first, -0.13 for the second.

Compared with CCCCCNC(=N)N/N=C/c1c[nH]c2ccc(OC)cc12 [Tegaserod Maleate], COc1ccc(-c2nc3cc(C4=NNC(=O)CC4C)ccc3[nH]2)cc1 (stereo not given) [Pimobendan] is lower in “z-score of subpopulation abundance” value: 1.92 for the first, 1.6 for the second.

Going from C[C@](N)(Cc1ccc(O)c(O)c1)C(=O)O [Methyldopa] to O=C(O)c1ccccc1O [Salicylic acid], the “z-score of subpopulation abundance” value rises from -1.19 to -0.79.

Compared with Oc1ccc(C2CNCCc3c2cc(O)c(O)c3Cl)cc1 (stereo not given) [Fenoldopam mesylate], CC[C@@]1(O)C(=O)OCc2c1cc1n(c2=O)Cc2cc3cc(O)ccc3nc2-1 [Hydroxy Camptothecine] is lower in “z-score of subpopulation abundance” value: -1.22 for the first, -1.35 for the second.

First: CCN(CC)CCOC(=O)c1ccc(N)cc1Cl [Chloroprocaine HCl]
Second: CCN(CC)CC#CCOC(=O)C(O)(c1ccccc1)C1CCCCC1 (stereo not given) [Oxybutynin]
The “z-score of subpopulation abundance” value of the first is higher: 0.45 for the first, -0.32 for the second.

Going from Clc1ccc(CCC(Cn2ccnc2)Sc2c(Cl)cccc2Cl)cc1 (stereo not given) [Butoconazole] to Clc1ccc(C(Cn2ccnc2)OCc2ccc(Sc3ccccc3)cc2)c(Cl)c1 (stereo not given) [Fenticonazole Nitrate], the “z-score of subpopulation abundance” value falls from 3.75 to -1.04.

Compared with Cc1cccc(C#Cc2ccccc2)n1, O=C(O)c1cccnc1Nc1cccc(C(F)(F)F)c1 [Niflumic acid] is higher in “z-score of subpopulation abundance” value: -0.34 for the first, 0.4 for the second.

Going from N[C@@H](C(=O)N[C@@H]1C(=O)N2C(C(=O)O)=C(Cl)CS[C@H]12)c1ccccc1 [Cefaclor] to O=C(O)C1=C(CSc2nnnn2CS(=O)(=O)O)CS[C@@H]2[C@H](NC(=O)[C@H](O)c3ccccc3)C(=O)N12 [Cefonicid sodium], the “z-score of subpopulation abundance” value falls from 0.65 to -0.25.

First: CCC(C)(Oc1ccc(C2(c3ccc(OC(C)(CC)C(=O)O)cc3)CCCCC2)cc1)C(=O)O (stereo not given) [Clinofibrate]
Second: NC(=O)C(c1ccccc1)(c1ccccc1)[C@@H]1CCN(CCc2ccc3c(c2)CCO3)C1 [Darifenacin HBr]
The “z-score of subpopulation abundance” value of the first is lower: -1.09 for the first, -0.55 for the second.

Compared with CC1(C)[C@H](C(=O)O)N2C(=O)C[C@H]2S1(=O)=O [Sulbactam], CC1(C)S[C@@H]2[C@H](NC(=O)Cc3ccccc3)C(=O)N2[C@H]1C(=O)O [Benzylpenicillin potassium] is higher in “z-score of subpopulation abundance” value: -0.1 for the first, 0.72 for the second.

Compared with COCCCN1CCC(NC(=O)c2cc(Cl)c(N)c3c2OCC3)CC1 [Prucalopride Succinate], CNC1CCCN(c2c(F)cc3c(=O)c(C(=O)O)cn(C4CC4)c3c2OC)C1 (stereo not given) [Balofloxacin] is lower in “z-score of subpopulation abundance” value: 0.31 for the first, 0.17 for the second.

First: CC(C(=O)O)c1ccc(C(=O)c2cccs2)cc1 (stereo not given) [Suprofen]
Second: C[C@@H](c1nc(-c2ccc(C#N)cc2)cs1)[C@](O)(Cn1cncn1)c1cc(F)ccc1F [Isavuconazole]
The “z-score of subpopulation abundance” value of the first is lower: -0.07 for the first, 7.48 for the second.

Going from C[C@]12CCC(=O)C=C1[C@@H]1C[C@@H]1[C@H]1[C@@H]3[C@@H]4C[C@@H]4[C@@]4(CCC(=O)O4)[C@@]3(C)CC[C@@H]12 [Drospirenone] to CN1CCc2cc3c(cc2C(=O)Cc2ccc4c(c2C1)OCO4)OCO3 [Protopine], the “z-score of subpopulation abundance” value rises from 0.85 to 1.38.

First: C1N2CN3CN1CN(C2)C3 [Methenamine]
Second: CCCc1nn(C)c2c(=O)[nH]c(-c3cc(S(=O)(=O)N4CCN(C)CC4)ccc3OCC)nc12 [Sildenafil Mesylate]
The “z-score of subpopulation abundance” value of the first is lower: 0.29 for the first, 0.38 for the second.

Compared with O=C(Nc1cc(Cl)cc(Cl)c1O)c1c(O)c(Cl)cc(Cl)c1Cl [Oxyclozanide], N=C(N)NC(=O)c1nc(Cl)c(N)nc1N [Amiloride HCl] is higher in “z-score of subpopulation abundance” value: -0.27 for the first, 0.19 for the second.

First: CCCCC(F)(F)[C@@]1(O)CC[C@H]2[C@@H](CC(=O)[C@@H]2CCCCCCC(=O)O)O1 [Lubiprostone]
Second: CC(C)c1nc(N(C)S(C)(=O)=O)nc(-c2ccc(F)cc2)c1/C=C/[C@@H](O)C[C@@H](O)CC(=O)O [Rosuvastatin Calcium]
The “z-score of subpopulation abundance” value of the first is lower: -0.67 for the first, 1.01 for the second.

Compared with NC(CO)(CO)CO [Trometamol], OC(c1ccccc1)(c1ccccc1)C12CC[N+](CCOCc3ccccc3)(CC1)CC2 [Umeclidinium bromide] is lower in “z-score of subpopulation abundance” value: 0.42 for the first, -0.49 for the second.
